# Assay outcomes deposited in PubChem by several laboratories.
# Rows were chosen to be rich in hits. Some 1.5% of all compounds tested hit in one or more screens of this group.
# EBV gp42 block = Epstein-Barr virus gp42 inhibitors, primary screen, biochemical, uHTS, fluorescence polarization; AID 1085, 2008; inhibition, % (tested at 21.74 µM); Fluorescence polarization binding assay, mP read-out; Glycoprotein 42 (Epstein-Barr virus (strain AG876)), Q1HVG2; 0.42% of 220,000 active; in the data active = inhibition above about 50%
# Target sequence (Q1HVG2 whole entry, looked up): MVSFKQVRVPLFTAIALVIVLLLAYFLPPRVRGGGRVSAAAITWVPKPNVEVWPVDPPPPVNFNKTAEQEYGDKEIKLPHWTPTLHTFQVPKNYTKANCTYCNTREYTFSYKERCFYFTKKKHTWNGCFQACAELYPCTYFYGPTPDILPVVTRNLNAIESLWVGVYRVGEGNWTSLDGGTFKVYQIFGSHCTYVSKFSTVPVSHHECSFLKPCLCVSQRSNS
# GLD-1 RNA inh = GLD-1/TGE RNA complex disruptors, primary screen, biochemical, fluorescence polarization; purified GLD-1 + fluorescein TGE RNA; Female germline-specific tumor suppressor gld-1 (Caenorhabditis elegans), Q17339; inhibition, % at 5.96 µM; 0.44% of 320,000 active;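 active = percent inhibition above a per-plate cutoff, the plate mean of test compounds plus 3 SD, cut at about 30% in these data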;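 also: 0% = DMSO wells with GLD-1 and probe and 100% = wells lacking GLD-1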
# eLon inh = inhibitors of E. coli Lon protease, primary screen, biochemical, fluorescence polarization; inhibition, % at 7.94 µM; purified E. coli Lon protease; 0.42% of 360,000 active; P0A9M0; in the data active = inhibition above about 13%, passing the limit was not always enough;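 also: 0% = enzyme with probe and DMSO and 100% = no enzyme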
# LANA-H2A inh = blockers of LANA interaction with H2A/H2B – biochemical, FP readout, HTS, primary screen; cell-free LANA-H2A/H2B peptide, fluorescence polarization; inhibition, % (no concentration beside the values); 0.6% of 320,000 active; AID 2629, 2010; in the data active = inhibition mostly above about 10%, no sharp cut-off; inactive = mostly below about 6.7%
# C-LANA FP = inhibitors of KSHV C-LANA binding to DNA, primary screen, biochemical, fluorescence polarization, FAM-LBS DNA, MBP-C-LANA, single point; inhibition, % at 9 µM; 0.078% of 340,000 active; AID 504423, 2011;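 active = highest replicate inhibition at or above 60% at 9 µM, even if other replicates fall short; inactive = all replicates below 60% inhibition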;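 also: 0% = neutral control wells and 100% = 4 µM acridine orange control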
# Keap1 Nrf2 FP = Keap1-Nrf2 protein-protein interaction inhibitors, primary screen, biochemical, fluorescence polarization, single point; Kelch-like ECH-associated protein 1 (Homo sapiens), Q14145; Keap1 Kelch-Nrf2 peptide fluorescence polarization, 1536-well; inhibition, % at 9.4 µM; 0.15% of 340,000 active; in the data active = inhibition above about 12%;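 also: human Keap1 Kelch domain with fluorescein labeled Nrf2 9mer peptide probe; 0% = neutral control wells and 100% = peptide positive control; higher means more block of Keap1 binding to Nrf2 peptide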
# * marks the source's active call; other numbers are inactive results; x = no result shown; ! = a repeat was not active.
SMILES,EBV gp42 block,GLD-1 RNA inh,eLon inh,LANA-H2A inh,C-LANA FP,Keap1 Nrf2 FP
COc1ccc(C2C=C(c3ccccc3)Nc3nc(NC(C)=O)nn32)cc1 (stereo unspecified),58*,40*,x,-1,x,x
CCOC(=O)C1=C(CSc2nc(-c3ccccc3)ccc2C#N)OC(N)=C(C#N)C1c1ccccc1 (stereo unspecified),-74,-28,-74,198*,5,-5
COC(=O)C1CCN(C(=O)c2ccc(Cl)c(S(=O)(=O)NCc3cccnc3)c2)CC1,-14,-2,-9,43*,1,1
O=C(OCC(=O)N1CCc2ccccc21)c1c2c(nc3ccccc13)CCCCC2,-6,-1,5,-6,2,-1
Cc1nc2c(C)cccn2c1/C(O)=C1\C(=O)C(=O)N(CCN(C)C)C1c1ccccc1 (stereo unspecified),-9,3,-6,12*,0,-3
COc1ccc(CC(=O)N/N=C/c2ccc(-c3ccc(F)cc3)o2)cc1OC,-8,1,2,3,0,-4
CN(Cc1ccco1)C(=O)Cn1nc(-c2ccc(Cl)cc2)ccc1=O,12,-9,-2,0,-2,-1
O=C(O)c1ccccc1C(=O)N1CCN(c2ccccc2)CC1,0,8,-6,-1,1,-4
CC(C)OC(=O)C(C)(C)Oc1ccc(C(=O)c2ccc(Cl)cc2)cc1,-8,6,-2,35*!,3,-6
CN1CCN(/N=C/c2c3ccccc3c(Cl)c3ccccc23)CC1,21,77*,2,-2,-1,-6
CCCC1c2ccc(C)n2CCN1C(=O)Nc1ccccc1Cl (stereo unspecified),13,21,11,4,14,2
O=C(N/N=C1/C(=O)c2cccc3cccc1c23)c1ccc(Cl)cc1,67*,5,-11,1,3,2
O=C(O)c1ccccc1C(=O)NCC(O)COc1ccc(Cl)cc1 (stereo unspecified),-22,-7,-7,0,1,-5
CCN(Cc1ccncc1)Cc1nc(-c2ccc(C(=O)OC)cc2)no1,0,1,-7,9.6*,-1,-2
CCCCn1c(SCC(=O)c2ccccc2)nc2c1c(=O)[nH]c(=O)n2C,-15,6,-6,-3,-1,3
N=c1sccn1CC(=O)Nc1cccc2ccccc12,0,2,-1,-3,2,-2
COc1cc(CN2CCN(c3cccc(C)c3C)CC2)cc(OC)c1O,111*,7,-2,-6,1,-5
CCc1nc2ccc(C(=O)N(C)CCCN(C)C)cn2c1N(C=O)CCC(C)C,x,x,-6,x,x,x
CCCCn1c(O)c(/C=C2\C=NN=C2c2ccccc2)sc1=S,21,-10,14,-1,-2,-5
COc1ccc(OC)c(NC(=O)C2(C)CCN2Cc2ccsc2)c1 (stereo unspecified),x,x,-6,x,x,x
NS(=O)(=O)c1cc2c(cc1Cl)NC=NS2(=O)=O,-3,-4,-4,13*,1,4
O=C(NCc1cccc(Cl)c1)c1ccc2c(c1)SC1=NS(=O)(=O)CCN12,12,6,-4,16*,1,-2
Cc1cc(OCC(=O)NC2CC2)c2c(C)cc(=O)oc2c1,x,-1,3,13*,0,2
N#Cc1ccc(-c2nc3c4ccccc4ccn3c2Cc2cccc(Cl)c2)cc1,x,x,-5,x,x,x
CCOc1ccc2c(c1)C(C)=CC(C)(C)N2C(=O)Nc1ccccc1F,-11,9,3,1,1,-3
SMILES,EBV gp42 block,GLD-1 RNA inh,eLon inh,LANA-H2A inh,C-LANA FP,Keap1 Nrf2 FP
Cc1[nH]c2ccccc2c1/C=C/c1cc[n+](C)cc1,-277,x,-418,x,-39,-136
CS(=O)(=O)N1CCCC(C(=O)Nc2ccc(F)cc2)C1 (stereo unspecified),x,1,4,0,2,-4
CC(C)CN(C)Cc1c(C(=O)N2CCc3ccccc3C2)nc2ccc(Cl)cn12,0,6,2,17*,-3,-8
O=C(Nc1cc(Cl)cc2c1-c1ccc(Cl)cc1C2O)C(Cl)Cl (stereo unspecified),x,x,0,x,-3,-1
CCOC(=O)C1=C[C@]2(CC)CCCN3CCc4c(n1c1ccccc41)[C@@H]32,-8,-4,-6,19*!,0,-4
CCOC(=O)[C@]12CCC=C1N(Cc1cccc3ccccc13)C(=O)[C@H](CC(=O)NCCCCc1ccccc1)C2,x,x,-2,x,x,x
